Reference: article PMC11062922 (Nature Chemical Biology, 2023)
Like-named read-outs stand apart in the source and are kept apart here.

Key:
Set-up in all cases: species or system human, MV4-11 + K-562 + COLO205 + SK-N-BE2 + OVCAR-8
[1] = system: ADRBK1; details: read-out: apparent Kd, n = 1
[2] = system: AGPS; details: read-out: apparent Kd; compound concentrations:100 nM and 1000 nM (sheet 'Samples'); n = 1
[3] = system: AKT1; details: read-out: apparent Kd, n = 1
[4] = system: AKT2; details: read-out: apparent Kd, n = 1
[5] = system: AKT3; details: read-out: apparent Kd, n = 1
[6] = system: CDK16; details: read-out: apparent Kd; compound concentrations:100 nM and 1000 nM (sheet 'Samples'); n = 1
[7] = system: CDK17; details: read-out: apparent Kd; compound concentrations:100 nM and 1000 nM (sheet 'Samples'); n = 1
[8] = system: T1, DJA1; details: read-out: apparent Kd; compound concentrations:100 nM and 1000 nM (sheet 'Samples'); n = 1
T1 construct: gene DNAJA1

[9] = system: FLT3; details: read-out: apparent Kd, n = 1
[10] = system: ILK; details: read-out: apparent Kd, n = 1
[11] = system: MAP2K1; details: read-out: apparent Kd, n = 1
[12] = system: MAP2K2; details: read-out: apparent Kd, n = 1
[13] = system: NNT; details: read-out: apparent Kd, n = 1
[14] = system: NQO1; details: read-out: apparent Kd, n = 1
[15] = system: PDGFRB; details: read-out: apparent Kd; compound concentrations:100 nM and 1000 nM (sheet 'Samples'); n = 1
[16] = system: PIP4K2C; details: read-out: apparent Kd; compound concentrations:100 nM and 1000 nM (sheet 'Samples'); n = 1
[17] = system: PRKAG1; details: read-out: apparent Kd; compound concentrations:100 nM and 1000 nM (sheet 'Samples'); n = 1
[18] = system: PRKAG2; details: read-out: apparent Kd; compound concentrations:100 nM and 1000 nM (sheet 'Samples'); n = 1
[19] = system: PYGL; details: read-out: apparent Kd, n = 1
[20] = system: RIOK2; details: read-out: apparent Kd, n = 1
[21] = system: STK26; details: read-out: apparent Kd; compound concentrations:100 nM and 1000 nM (sheet 'Samples'); n = 1
[22] = system: VDAC3; details: read-out: apparent Kd, n = 1
[23] = system: CDK6; details: read-out: apparent Kd, compound concentrations: 100 nM and 1000 nM (sheet 'Samples'), n = 1
[24] = system: ADK; details: read-out: apparent Kd; compound concentrations: 100 nM and 1000 nM (sheet 'Samples'), CATDS: 0.51902262396373799; n = 1
[25] = system: COX5A; details: read-out: apparent Kd; compound concentrations: 100 nM and 1000 nM (sheet 'Samples'), CATDS: 0.48232246819666902; n = 1
[26] = system: HSP90B1; details: read-out: apparent Kd; compound concentrations: 100 nM and 1000 nM (sheet 'Samples'), CATDS: 7.7391071706101697E-2; n = 1
[27] = system: IARS; details: read-out: apparent Kd; compound concentrations: 100 nM and 1000 nM (sheet 'Samples'), CATDS: 5.4756501565327097E-2; n = 1
[28] = system: MAPK14; details: read-out: apparent Kd; compound concentrations: 100 nM and 1000 nM (sheet 'Samples'), CATDS: 6.9601617206552405E-2; n = 1
[29] = system: MAPKAPK2; details: read-out: apparent Kd; compound concentrations: 100 nM and 1000 nM (sheet 'Samples'), CATDS: 5.3693102707434E-2; n = 1
[30] = system: MDN1; details: read-out: apparent Kd; compound concentrations: 100 nM and 1000 nM (sheet 'Samples'), CATDS: 0.23126444967608101; n = 1
[31] = compound concentrations:100 nM and 1000 nM (sheet 'Samples')

Q: What does the source list for `NS(=O)(=O)c1ccc(Nc2ncc(-c3ccccc3)o2)cc1` [GW572399X]?
A: potency estimated from few doses [1, 31]: 1910 nM; potency estimated from few doses [2]: 2050 nM; potency estimated from few doses [3, 31]: 1960 nM; potency estimated from few doses [4, 31]: 1970 nM; potency estimated from few doses [5, 31]: 1560 nM; potency estimated from few doses [6]: 1760 nM; potency estimated from few doses [7]: 2100 nM; potency estimated from few doses [8]: 1310 nM; potency estimated from few doses [9, 31]: 164 nM; potency estimated from few doses [10, 31]: 1870 nM; potency estimated from few doses [11, 31]: 1420 nM; potency estimated from few doses [12, 31]: 1740 nM; potency estimated from few doses [13, 31]: 1770 nM; potency estimated from few doses [14, 31]: 1900 nM; potency estimated from few doses [15]: 1480 nM; potency estimated from few doses [16]: 2290 nM; potency estimated from few doses [17]: 1790 nM; potency estimated from few doses [18]: 1380 nM; potency estimated from few doses [19, 31]: 1900 nM; potency estimated from few doses [20, 31]: 2160 nM; potency estimated from few doses [21]: 1400 nM; potency estimated from few doses [22, 31]: 1580 nM

Q: `Cl.Nc1n[nH]c2cc(-c3ccccn3)ccc12` [GSK2189892A] was tested. Which potency estimated from few doses ([1]; compound concentrations: 100 nM and 1000 nM (sheet 'Samples'), CATDS: 0.135716479442168) did it give?
A: Its potency estimated from few doses is 1470 nM.

Q: What about the potency estimated from few doses ([3]; compound concentrations: 100 nM and 1000 nM (sheet 'Samples'), CATDS: 0.124475037217828) of the same compound?
A: Its potency estimated from few doses is 1730 nM.

Q: What about the potency estimated from few doses ([4]; compound concentrations: 100 nM and 1000 nM (sheet 'Samples'), CATDS: 0.124185471208428) of the same compound?
A: The potency estimated from few doses was 1740 nM.

Q: What about the potency estimated from few doses ([5]; compound concentrations: 100 nM and 1000 nM (sheet 'Samples'), CATDS: 0.12570475509553999) of the same compound?
A: Its potency estimated from few doses is 1700 nM.

Q: What about the potency estimated from few doses ([23]; CATDS: 0.119736809743275) of the same compound?
A: The potency estimated from few doses was 1880 nM.

Q: And the potency estimated from few doses ([10]; compound concentrations: 100 nM and 1000 nM (sheet 'Samples'), CATDS: 0.12734816485016201)?
A: The potency estimated from few doses was 1660 nM.

Q: And the potency estimated from few doses ([12]; compound concentrations: 100 nM and 1000 nM (sheet 'Samples'), CATDS: 0.12469214085712101)?
A: Its potency estimated from few doses is 1730 nM.

Q: What about the potency estimated from few doses ([20]; compound concentrations: 100 nM and 1000 nM (sheet 'Samples'), CATDS: 0.119525040636944) of the same compound?
A: Its potency estimated from few doses is 1880 nM.

Q: `O=C(Nc1cccc(-c2nn3ccccc3c2-c2ccnc(Nc3cccc(C(F)(F)F)c3)n2)c1)c1c(F)cccc1F` [GSK292658A] was tested. Which potency estimated from few doses [24] did it give?
A: Its potency estimated from few doses is 1330 nM.

Q: What about the potency estimated from few doses [25] of the same compound?
A: The potency estimated from few doses was 1540 nM.

Q: `Cc1ccc(NC(=O)Nc2cc(C(C)(C)C)nn2-c2ccccc2)cc1` [GSK1014915A] was tested. Which potency estimated from few doses ([1]; compound concentrations: 100 nM and 1000 nM (sheet 'Samples'), CATDS: 5.8321770731493798E-2) did it give?
A: Its potency estimated from few doses is 1290 nM.

Q: What about the potency estimated from few doses ([3]; compound concentrations: 100 nM and 1000 nM (sheet 'Samples'), CATDS: 4.8230371724731401E-2) of the same compound?
A: Its potency estimated from few doses is 2030 nM.

Q: What about the potency estimated from few doses ([4]; compound concentrations: 100 nM and 1000 nM (sheet 'Samples'), CATDS: 6.0440208262816403E-2) of the same compound?
A: The potency estimated from few doses was 1190 nM.

Q: What about the potency estimated from few doses ([23]; CATDS: 5.1522031717759098E-2) of the same compound?
A: The potency estimated from few doses was 1710 nM.

Q: And the potency estimated from few doses ([9]; compound concentrations: 100 nM and 1000 nM (sheet 'Samples'), CATDS: 6.2638012545430999E-2)?
A: The potency estimated from few doses was 1110 nM.

Q: What about the potency estimated from few doses [26] of the same compound?
A: Its potency estimated from few doses is 749 nM.

Q: And the potency estimated from few doses [27]?
A: The potency estimated from few doses was 1480 nM.

Q: And the potency estimated from few doses ([11]; compound concentrations: 100 nM and 1000 nM (sheet 'Samples'), CATDS: 5.5357684673120397E-2)?
A: Its potency estimated from few doses is 1440 nM.

Q: And the potency estimated from few doses ([12]; compound concentrations: 100 nM and 1000 nM (sheet 'Samples'), CATDS: 6.2527819701534898E-2)?
A: The potency estimated from few doses was 1110 nM.

Q: What about the potency estimated from few doses [28] of the same compound?
A: Its potency estimated from few doses is 906 nM.

Q: And the potency estimated from few doses [29]?
A: The potency estimated from few doses was 1550 nM.

Q: What about the potency estimated from few doses [30] of the same compound?
A: The potency estimated from few doses was 156 nM.

Q: And the potency estimated from few doses ([13]; compound concentrations: 100 nM and 1000 nM (sheet 'Samples'), CATDS: 4.6645770981233098E-2)?
A: Its potency estimated from few doses is 2220 nM.

Q: And the potency estimated from few doses ([14]; compound concentrations: 100 nM and 1000 nM (sheet 'Samples'), CATDS: 6.3403997272240303E-2)?
A: The potency estimated from few doses was 1080 nM.

Q: What about the potency estimated from few doses ([19]; compound concentrations: 100 nM and 1000 nM (sheet 'Samples'), CATDS: 4.60061770009558E-2) of the same compound?
A: Its potency estimated from few doses is 2310 nM.

Q: What about the potency estimated from few doses ([20]; compound concentrations: 100 nM and 1000 nM (sheet 'Samples'), CATDS: 4.9711958169324999E-2) of the same compound?
A: Its potency estimated from few doses is 1870 nM.

Q: What about the potency estimated from few doses ([22]; compound concentrations: 100 nM and 1000 nM (sheet 'Samples'), CATDS: 5.6878291770418803E-2) of the same compound?
A: Its potency estimated from few doses is 1360 nM.
